# Screening data from PubChem BioAssay.
# HT1080 IDH1KD tx – toxicity to HT-1080 IDH1 knockdown cells (counter line); Potency, µM (series often up to 46.1 µM), without a hit: at the top dose activity, negative = toxicity, actives largely listed as cytotoxic; HT-1080 IDH1 knockdown viability, ATP luminescence, 48 h; actives 2% (n = 360,000);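 further: potency means the concentration at half of the fitted maximal effect; 0% = DMSO wells and -100% = cell-free medium wells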
#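 Using the IDH1-knockdown HT-1080 line run in the same batch and compound series as the NT line, viability after 48 h at 37 °C was determined by CellTiter-Glo luminescence and expressed as % activity.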
# TDP1 cell noCPT – qHTS for Inhibitors of human tyrosyl-DNA phosphodiesterase 1 (TDP1): qHTS in cells in absence of CPT. DT40 Tdp1-/- hTDP1 cells, no CPT, ATP luminescence, 48 h. actives 15% (n = 420,000). Potency, µM (titrated, usually from 46.2 µM), for inactives: at the highest dose activity change, negative = growth inhibition, usual class: inhibitors; further: potency means the concentration at half of the fitted maximal effect; nearly all actives have a fitted effect of over 55% in size
#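 A cellular qHTS used chicken DT40 cells lacking endogenous Tdp1 but carrying stably transfected human TDP1. Compounds were applied without camptothecin, and cell growth kinetics were judged by ATP-dependent luminescence after ≥48 hr.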
# IL1B secr inh – blocks inflammasome-driven IL-1 beta release; activity change, % at 57.5 µM; THP-1 LPS/ATP IL-1B secretion, AlphaLISA, 16 h; hits give low values; AID 743279; actives 4.7% (n = 360,000); in the data active means activity change below about -50%; inconclusive means mostly about -30% to -49%
#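 Secreted IL-1B measured by AlphaLISA bead assay after 16 h compound exposure of THP-1 cells; compounds (final up to 57.5 uM) added 1 h before LPS (250 ng/mL) and ATP (1.25 mM) stimulation; lower signal means less secretion.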
# HT1080NT lethal – kills 2HG-producing HT-1080-NT fibrosarcoma cells; HT-1080-NT fibrosarcoma viability, CellTiter-Glo ATP luminescence, 48 h; Potency, µM (doses to about 46.1 µM), for the others: top-dose activity, negative = less viability, hits mostly cytotoxic; actives 1.6% (n = 360,000);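 further: NT is the 2HG producing partner of a matched IDH1 knockdown line; potency means the concentration at half of the fitted maximal effect; 0% = DMSO-treated cells and -100% = media-only wells without cells; nearly all actives have a fitted effect of over 55% in size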
#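 Viability of the 2HG-overproducing fibrosarcoma line after 48 hours of compound exposure at 37 degrees C was determined by luminescence with CellTiter-Glo, and concentration-effect curves were then fitted and categorized.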
# uPA surface inh – inhibitors of cell surface uPA generation; cell surface uPA generation assay, qHTS; actives 0.31% (n = 330,000); Potency, µM (series often up to 38.3 µM), without a hit: at the top dose activity change, negative = inhibition, hits mostly inhibitors; active means well fitted inhibition curve with a large enough effect; inconclusive means small, poorly fitted or top-dose-only effect; inactive means no such curve, though single readings can be large or run the other way; tested in mouse RAW 264.7 cells; further: potency means the concentration at half of the fitted maximal effect; nearly all actives have a fitted effect of over 55% in size
# DT40 TDP1 CPT – growth inhibition of DT40 Tdp1-/-;hTDP1 cells with camptothecin (screen for TDP1 inhibitors); chicken DT40 Tdp1-/-;hTDP1 cells + 20 nM CPT, ATP luminescence, 48 h; actives 12% (n = 420,000); Potency, µM (doses to about 46.2 µM), without a hit: at the top dose activity change, negative = growth inhibition, actives largely listed as inhibitors; further: potency means the concentration at half of the fitted maximal effect; nearly all actives have a fitted effect of over 55% in size
#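 Chicken DT40 Tdp1-/- cells stably complemented with human TDP1 were seeded at 400 cells/well in medium containing 20 nM camptothecin, exposed to pin-transferred compounds, and grown at 37 °C for at least 48 hr. Viability was read as ATP luminescence.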
# * = called active by the depositor; u = inconclusive; x = no result given; [ ] = dose if it differs, or a comment. This is a sample that favours compounds with a hit; in the whole collection about 19% have one here. Unless noted, the call rests on the fitted dose curve; in most records, active means well fitted curve in the direction sought with a large enough effect; inconclusive means small, poorly fitted or top-dose-only effect, or another doubt; inactive means no such curve, though single readings can be large; an effect the other way counts as inactive or inconclusive. Unless noted, on the % scale 0 is the no-effect control and ±100 the full control effect.
SMILES,HT1080 IDH1KD tx,TDP1 cell noCPT,IL1B secr inh,HT1080NT lethal,uPA surface inh,DT40 TDP1 CPT
CN(C)CC1CCC/C(=C\c2ccc(OC(=O)c3ccc(Cl)cc3)cc2)C1=O (stereo not drawn),2.9µM*,0.41µM*,-100*,u,-8%,0.52µM*
COc1ccc(NC(=O)C(c2ccc(OC)cc2)n2c(=O)c(-c3cc4ccccc4[nH]3)nc3ccccc32)cc1 (stereo not drawn),-22%,13µM*,2,u,x,16µM*
C=CCn1c(SCC(=O)N2CCc3ccccc3C2)nc2sc(CC)cc2c1=O,0%,u,-2,-4%,5%,u
O=C1C[C@H]2C=CCc3cccc(c32)CN1Cc1ccc(F)cc1,x,13µM*,x,x,x,u
CC(Cn1cncn1)C(=O)N1CCN(S(=O)(=O)c2ccc(Cl)cc2)CC1 (stereo not drawn),2%,-19%,-6,10%,3%,8%
CCN(CC)S(=O)(=O)c1ccc(N2CCN(c3ccccc3OC)CC2)c(N)c1,u,7.3µM*,-26,u,-10%,9.2µM*
CN(CCCNC(=O)c1cc2c(=O)n(C)c3ccccc3c2s1)Cc1ccccc1,x,15µM*,x,x,x,4.6µM*
O=C(CSc1ccc(Cl)cc1)N1CCN(c2ncc(C(F)(F)F)cc2Cl)CC1,u,u,-21,u,x,u
COc1ccc(-c2[nH]ncc2[C@@H]2C[C@H]3CN(Cc4ccccc4C)C(=O)[C@]34CCCN24)cc1,-2%,u,-15,1%,14%,u
CC(C)Cc1nnc(NC(=O)c2cc([N+](=O)[O-])ccc2N2CCOCC2)s1,19%,-26%,2,5%,-12%,5%
Cc1ccc(N2C(S)=C(C#N)C(=O)NC2c2cccs2)cc1 (stereo not drawn),-6%,13µM*,-10,-8%,u,15µM*
CCOC(=O)c1ccc(N2C(=O)Cc3cc(OCC)c(OCC)cc3C2c2ccccc2)cc1 (stereo not drawn),x,13µM*,x,x,x,15µM*
CC(C)(C)C(=O)Nc1cc(S(=O)(=O)Nc2ccc(Cl)cc2)ccc1Cl,-15%,23µM*,11,-7%,0%,18µM*
CCCCCCCCN1C(=O)[C@H](CC(=O)NCc2ccc(C)o2)C[C@@]2(C(=O)OC)CC(C)(C)CC=C12,u,8.2µM*,-71*,u,x,12µM*
CCOC(=O)c1ccc(NC(=S)N(CCCN(CC)CC)Cc2ccco2)cc1,-21%,-27%,-55*,-13%,-9%,9%
CCc1nnc(NC(=O)c2ncc(Cl)c(Cl)c2Cl)s1,4%,-18%,-13,0%,6%,-23%
COc1ccc(N(Cc2cc3cccc(C)c3[nH]c2=O)S(C)(=O)=O)cc1,-2%,u,7,12%[9.24 µM],x,u
COc1c(C)cc(C(O)c2ncc(-c3ccc(C(F)(F)F)cc3)[nH]2)cc1C (stereo not drawn),16µM*,u,18,u,x,u
Cc1cccc(C)c1NC(=O)c1cc(S(=O)(=O)N2CCC3(CC2)OCCO3)ccc1F,3%,-20%,1,0%,x,-16%
Cc1ccc(-n2c(CC#N)n[nH]c2=S)c(C)c1,-1%,14%,24,3%,-3%,3%
O=C(COc1ccccc1F)OCc1cc(=O)n2nc(-c3cccs3)sc2n1,x,-2%,x,x,x,-12%
CN(CC(=O)Nc1ccccc1Cl)CC(=O)Nc1sc2c(c1C(N)=O)CCC2,-2%,18µM*,u,-12%,-2%,26µM*
COc1ccc(C(C(=O)NC2CCCCC2)N(C(=O)c2ccccn2)c2cccnc2)cc1 (stereo not drawn),5%,1%,0,17%,4%,15%
CC(=O)c1c(C)[nH]c(C(=O)OCc2cccc(C)c2)c1C,-21%,13µM*,15,-11%,-6%,16µM*
COc1ccc(-n2nnnc2S(=O)(=O)CC(=O)N2CCCCC2)cc1,21µM*,1.5µM*,-110*,21µM*,u,2.6µM*
SMILES,HT1080 IDH1KD tx,TDP1 cell noCPT,IL1B secr inh,HT1080NT lethal,uPA surface inh,DT40 TDP1 CPT
O=C(OCc1ccccc1)c1c(-c2ccccc2)oc2c1C(OCCO)CCC2 (stereo not drawn),-15%,16µM*,11,-8%,x,u
C=CCNC(=O)C1CCN(S(=O)(=O)c2ccc(Br)cc2)CC1,-9%,16µM*,-1,0%,-2%,u
CN(CC(=O)Nc1cccc(C(F)(F)F)c1)Cc1ccccc1,5%,9.2µM*,u,1%,x,u
CCCN1CCN(c2ncnc3sc(C(=O)Nc4ccc(N(CC)CC)cc4C)c(C)c23)CC1,x,15µM*,x,x,x,23µM*
CCOc1ccc(C(CC(=O)O)NC(=O)Cc2ccc(Cl)cc2)cc1 (stereo not drawn),-2%,4%,15,1%,1%,16%
CCc1ccccc1NC(=O)CCc1c(C)nc2cc(-c3ccccc3)nn2c1C,x,18µM*,x,x,x,u
O=C(NCc1ccccc1)C1CCCN(C(=O)c2ccc(F)cc2)C1 (stereo not drawn),1%,-1%,-1,2%,2%,-1%
CCOC(=O)c1nnn(-c2ccc([N+](=O)[O-])cc2[N+](=O)[O-])c1C,u,12µM*,u,u,8.9µM*,12µM*
CC(C)NC(=O)c1cc(-c2cccs2)nc2ccccc12,2%,0%,-8,-4%,-8%,1%
CC(C)CNc1nnnc2c1sc1nc(N3CCOCC3)c3c(c12)CCCC3,6%,u,21,17%,-3%,u
CCCn1nc(C(=O)Oc2ccc3c(C)cc(=O)oc3c2)c2ccccc2c1=O,22%,u,34,7%,1%,u
O=C(CCc1ccccc1)NNC(=O)Nc1ccc(Cl)cc1,-6%,-12%,-1,19%,7%,-7%
Cc1ccc(S(=O)(=O)Nc2cc(-c3ccccc3)nn2C)cc1Cl,0%,-24%,34,-20%,7%,-12%
COC(=O)[C@]1(Cc2ccccc2)N[C@H](CN(C)C(=O)Nc2ccccc2)[C@@H]2C(=O)N(Cc3ccccc3)C(=O)[C@@H]21,-9%,u,-4,-18%,31%,u
COc1ccc(C(=O)C2CCCN(Cc3c[nH]c4ccccc34)C2)c(OC)c1 (stereo not drawn),u,9.2µM*,u,u,-20%,7.3µM*
O=C(Cc1ccccc1F)Nc1cc(S(=O)(=O)N2CCCC2)ccc1Cl,2%,17%,-23,9%,-29%,-6%
Cc1ccc2c(c1)N(C(=O)CCC(=O)N1CCC(C(N)=O)CC1)CC(C)O2 (stereo not drawn),3%,5%,-5,0%,3%,26µM*
CN1CC(c2ccccc2)C2(SC(=S)N(Cc3ccco3)C2=O)C12C(=O)Nc1ccccc12 (stereo not drawn),u,11µM*,-69*,u,x,-94%
CSCC[C@H](NC(=O)OC(C)(C)C)C(=O)N/N=C/c1cccc2cccnc12,u,21µM*,87,-11%,-2%,26µM*
